Assay outcomes as filed in PubChem BioAssay.
Most compounds without a hit are left out; they make up all but 19% or so of the library.
TDP1 cell CPT: growth inhibition of DT40 Tdp1-/-;hTDP1 cells with camptothecin (screen for TDP1 inhibitors) | chicken DT40 Tdp1-/-;hTDP1 cells + 20 nM CPT, ATP luminescence, 48 h | Potency, µM (doses to about 46.2 µM), actives largely listed as inhibitors | hit rate 12% among 420,000; note: nearly all actives have a fitted effect of over 55% in size
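Chicken DT40 Tdp1-/- cells complemented with human TDP1, 400 cells/well, exposed to compounds plus 20 nM camptothecin for at least 48 h at 37 C; viability read as ATP content by CellTiter-Glo luminescence.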
HT1080 IDH1KD tx: kills HT-1080 cells with IDH1 knockdown; HT-1080 IDH1 knockdown viability, ATP luminescence, 48 h; Potency, µM (highest dose often 46.1 µM), usual class: cytotoxic; hit rate 2% among 360,000; AID 686971
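Cytotoxicity counter-line: IDH1KD HT-1080, 48 h, CellTiter-Glo. Curves classed by r2, magnitude and activity.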
KB-V1 MDR tox: KB-V1 MDR subline cytotoxicity; KB-V1 MDR cells viability, CellTiter-Glo, 72 h; Potency, µM (titrated, usually from 46.1 µM), hits mostly cytotoxic; hit rate 3.4% among 400,000; AID 1347076; note: nearly all actives have a fitted effect of over 60% in size
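Readout: CellTiter-Glo luminescence, 10 min after addition. Cells: KB-V1 MDR subline, 72 h at 37 degrees C with compound. Analysis: corrected, normalized data fitted to concentration-effect curves.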
HT1080NT lethal: kills 2HG-producing HT-1080-NT fibrosarcoma cells; HT-1080-NT fibrosarcoma viability, CellTiter-Glo ATP luminescence, 48 h; Potency, µM (doses to about 46.1 µM), most hits filed as cytotoxic; hit rate 1.6% among 360,000;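 note: NT is the 2HG producing partner of a matched IDH1 knockdown line; nearly all actives have a fitted effect of over 55% in size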
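750 cells/well, RPMI + 5% FBS; 2 h settle, compound pin-transfer, 48 h at 37 degrees C. CellTiter-Glo 10 min RT, luminescence. Normalized to DMSO and media-only wells.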
DT40 TDP1 no CPT: qHTS for Inhibitors of human tyrosyl-DNA phosphodiesterase 1 (TDP1): qHTS in cells in absence of CPT; DT40 Tdp1-/- hTDP1 cells, no CPT, ATP luminescence, 48 h; Potency, µM (top dose mostly 46.2 µM), actives largely listed as inhibitors; hit rate 15% among 420,000; note: nearly all actives have a fitted effect of over 55% in size
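Chicken DT40 Tdp1-/- cells complemented with human TDP1, screened without camptothecin (DMSO vehicle only), 400 cells/well. Compounds pin-transferred, cells incubated at 37 °C for at least 48 hr. Growth read as ATP-dependent luminescence (CellTiter-Glo, 30 min at RT).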
KB-3-1 tox: kills parental KB-3-1 adenocarcinoma cells. Potency, µM (top dose mostly 46.1 µM), hits mostly cytotoxic. KB-3-1 viability, CellTiter-Glo ATP luminescence, 72 h. hit rate 1.4% among 400,000; note: nearly all actives have a fitted effect of over 60% in size
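Screening of KB-3-1 cells (DMEM, 10% FBS, phenol-red free) ran from lowest to highest compound concentration; after 72 h at 37 °C viability was read luminescently and curves fitted.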
Large screens that a line does not name were inactive. Calls come from the whole dose curve; as a rule, active = well fitted curve in the direction sought with a large enough effect; inconclusive = small, poorly fitted or top-dose-only effect, or another doubt; inactive = no such curve, though single readings can be large; an effect the other way counts as inactive or inconclusive.

CC(C)C(OC(=O)CN1C(=O)COc2ccccc21)C(=O)NC1CCCC1 (centres undefined)	KB-V1 MDR tox 6.5µM
CCOC(=O)C1(C)CCCN(C(=O)c2cc(C)oc2C)C1 (centres undefined)	TDP1 cell CPT inconclusive, DT40 TDP1 no CPT inconclusive
O=C(CCc1ccccc1)N[C@@H]1c2ccccc2CC[C@H]1OCc1ccccc1	TDP1 cell CPT inconclusive, HT1080NT lethal inconclusive, DT40 TDP1 no CPT 11.6µM
CC(C)c1ccc(C2(C)NC(=O)N(C(C)C(=O)Nc3ccc(N4CCOCC4)cc3)C2=O)cc1 (centres undefined)	TDP1 cell CPT 15µM, DT40 TDP1 no CPT 26µM
COc1ccc(CNc2ncc(-c3ccccc3)n2C)c2ccccc12	TDP1 cell CPT inconclusive, KB-V1 MDR tox inconclusive, DT40 TDP1 no CPT inconclusive, KB-3-1 tox inconclusive
COc1cccc2c1cc1c(=O)n(CC(=O)NCc3ccc(N(C)C)cc3)nc(C)n12	none (no result: HT1080 IDH1KD tx, KB-V1 MDR tox, HT1080NT lethal, KB-3-1 tox)
CCOc1ccc(N(CC)S(=O)(=O)N2CCCC(C(=O)NCCc3ccc(OC)cc3)C2)cc1 (centres undefined)	TDP1 cell CPT inconclusive, DT40 TDP1 no CPT inconclusive, KB-3-1 tox inconclusive (no result: HT1080 IDH1KD tx, HT1080NT lethal)
CN(CC(=O)NCc1ccccc1Cl)S(=O)(=O)c1ccc2c(c1)c(=O)n(C)c(=O)n2C	none (no result: HT1080 IDH1KD tx, HT1080NT lethal)
c1ccc(C2NCCc3ccccc32)cc1 (centres undefined)	TDP1 cell CPT inconclusive, HT1080 IDH1KD tx inconclusive, DT40 TDP1 no CPT 25.9µM
C[C@@H]1CN([C@@H](C)CO)C(=O)c2cc(Br)cnc2O[C@@H]1CN(C)Cc1cncnc1	none
Cc1cccc(NS(=O)(=O)c2csc(C(N)=O)c2)c1C	none
c1cc2c3c(cccc3c1)NC1(CCCC1)N2	TDP1 cell CPT inconclusive
COc1cc(O)c(C(CC(=O)N2CCOCC2)c2ccc(OC)c(OC)c2)c(OC)c1 (centres undefined)	none (no result: TDP1 cell CPT, HT1080 IDH1KD tx, HT1080NT lethal, DT40 TDP1 no CPT)
COc1ccccc1S(=O)(=O)N(C)C[C@@H]1Oc2ncc(-c3ccc(C)cc3)cc2C(=O)N([C@H](C)CO)C[C@@H]1C	TDP1 cell CPT inconclusive, DT40 TDP1 no CPT 16µM
CCOC(=O)C1=C(CSc2nc(-c3ccccc3)ccc2C#N)OC(N)=C(C#N)C1c1cccnc1 (centres undefined)	TDP1 cell CPT 2.91µM, DT40 TDP1 no CPT 4.61µM
COc1cc(OC)c(NC(=O)CSC2=Nc3ccccc3N=C(c3ccc(F)cc3)C2)cc1Cl	TDP1 cell CPT inconclusive, DT40 TDP1 no CPT inconclusive (no result: HT1080 IDH1KD tx, HT1080NT lethal)
CC(C)c1ccc(OCc2ccc(C(=O)N3CCN(c4ccccn4)CC3)cc2)cc1	TDP1 cell CPT inconclusive, HT1080 IDH1KD tx inconclusive, KB-V1 MDR tox inconclusive, HT1080NT lethal inconclusive, DT40 TDP1 no CPT 20.6µM, KB-3-1 tox inconclusive
CC(Sc1nnc2c(n1)[nH]c1ccccc12)C(=O)N(C)C1CCCCC1 (centres undefined)	TDP1 cell CPT 25.9µM, DT40 TDP1 no CPT 20.6µM
CCCCN1C(=O)C(=O)NC[C@@H]1CC1CCCCC1	DT40 TDP1 no CPT inconclusive
COCCNC(=O)c1c(NC(=O)Cc2coc3cc(C)ccc23)sc2c1CCCC2	TDP1 cell CPT 23.1µM, DT40 TDP1 no CPT inconclusive (no result: HT1080 IDH1KD tx, HT1080NT lethal)
CN(C(=O)c1cccc(NC(=O)Cc2ccc(NC(=O)C3CCCN(C(=O)CCc4ccccc4)C3)cc2)c1)C1CC1 (centres undefined)	TDP1 cell CPT inconclusive, DT40 TDP1 no CPT 16.4µM, KB-3-1 tox inconclusive
CC1=C(C(=O)Nc2c(C)cc(C)cc2C)C2(CCN(C(C)C)CC2)OC1=O	none (no result: HT1080 IDH1KD tx, HT1080NT lethal)
CCCCN(CCCC)Cc1cc(=O)oc2ccc3ccccc3c12	TDP1 cell CPT inconclusive, HT1080 IDH1KD tx inconclusive, DT40 TDP1 no CPT 16µM
Cc1csc(NC(=O)c2ccc(C)c([N+](=O)[O-])c2)n1	TDP1 cell CPT inconclusive, KB-V1 MDR tox inconclusive, DT40 TDP1 no CPT 16.4µM, KB-3-1 tox inconclusive
NS(=O)(=O)c1ccc(S(=O)(=O)N2CCN(c3nc(-c4ccccc4)nc4ccccc34)CC2)cc1	TDP1 cell CPT inconclusive, DT40 TDP1 no CPT inconclusive (no result: KB-V1 MDR tox, KB-3-1 tox)
CC1(C)Nc2cccc3cccc(c23)N1	TDP1 cell CPT inconclusive, DT40 TDP1 no CPT 16.4µM
O=C(c1c(O)c2ccc(Cl)cc2[nH]c1=O)C1CC1	none (no result: HT1080 IDH1KD tx, KB-V1 MDR tox, HT1080NT lethal, KB-3-1 tox)
Cc1ccc(NC(=O)COc2ccc(CCO)cc2-n2nc3ccccc3n2)cc1C	TDP1 cell CPT inconclusive, HT1080 IDH1KD tx inconclusive, KB-V1 MDR tox inconclusive, HT1080NT lethal inconclusive, DT40 TDP1 no CPT 11.6µM, KB-3-1 tox inconclusive
C=C1C(=O)OC2C=C(CO)C3OC3C3OC3(C)CC(OC(=O)/C(=C/C)COC(C)=O)C12 (centres undefined)	TDP1 cell CPT 1.3µM, HT1080 IDH1KD tx 5.2µM, DT40 TDP1 no CPT 1.8µM, KB-3-1 tox inconclusive
CCCN(Cc1cc2cc(OC)ccc2[nH]c1=O)C(=O)c1ccncc1	TDP1 cell CPT inconclusive, HT1080 IDH1KD tx inconclusive, HT1080NT lethal inconclusive, DT40 TDP1 no CPT 16.4µM, KB-3-1 tox inconclusive
O=C(NCC(=O)N(CCN1CCOCC1)C(C(=O)NC1CCCC1)c1ccccc1)c1cccs1 (centres undefined)	none
O=C(OCc1ccccc1)/C(=C/c1cccc2ccccc12)NC(=O)c1ccccc1	DT40 TDP1 no CPT inconclusive
Cc1ccc2cccc(NC(=O)c3ccc(-c4cccc(Cl)c4Cl)o3)c2n1	none (no result: TDP1 cell CPT, HT1080 IDH1KD tx, HT1080NT lethal, DT40 TDP1 no CPT)
CCOc1cc(/C=N/NC(N)=S)cc(Br)c1OCc1ccccc1C	TDP1 cell CPT 5.8µM, DT40 TDP1 no CPT 16µM
CCCCN(CCCNC(=O)c1cc(Nc2cccc(SC)c2)nc2ccccc12)Cc1ccccc1	TDP1 cell CPT 6.51µM, DT40 TDP1 no CPT 4.11µM (no result: HT1080 IDH1KD tx, KB-V1 MDR tox, HT1080NT lethal, KB-3-1 tox)
Cc1ccc(Cc2c(-c3cccc(Br)c3)nc3cc(C)c(Br)c(C)n23)cc1	TDP1 cell CPT inconclusive, DT40 TDP1 no CPT inconclusive
COc1ccc(-c2ccoc2)cc1[C@H]1[C@H]2C=CC[C@@H](C)[C@@H]2C(=O)N1Cc1ccccc1	TDP1 cell CPT inconclusive, HT1080 IDH1KD tx inconclusive, HT1080NT lethal inconclusive, DT40 TDP1 no CPT inconclusive, KB-3-1 tox inconclusive
COc1ccccc1NS(=O)(=O)c1cc(NC(=O)c2ccccc2F)ccc1N1CCOCC1	TDP1 cell CPT 16µM, KB-V1 MDR tox inconclusive, DT40 TDP1 no CPT 13µM
Cc1cc(Br)cn2c(Cc3cccc(Cl)c3)c(-c3ccco3)nc12	TDP1 cell CPT inconclusive, HT1080 IDH1KD tx inconclusive, HT1080NT lethal inconclusive, DT40 TDP1 no CPT 21µM, KB-3-1 tox inconclusive
